Experimental data taken from a collection of fitness landscapes (doi:10.1126/science.1257360).
Over roughly 140,000 sequences, “enrichment ratio after two sorts for PhoP signalling” has its median near 0; the highest 2% begin near 11. The list comes from a sample in which the highest values are over-represented; it also holds similar and randomly drawn sequences.

B1: PhoQ; a variant is named by its letters at X, in order, P23837 (parent)
chain: MKKLLRLFFPLSLRVRFLLATAAVVLVLSLAYGMVALIGYSVSFDKTTFRLLRGESNLFYTLAKWENNKLHVELPENIDKQSPTMTLIYDENGQLLWAQRDVPWLMKMIQPDWLKSNGFHEIEADVNDTSLLLSGDHSIQQQLQEVREDDDDAEMTHSVAVNVYPATSRMPKLTIVVVDTIPVELKSSYMVWSWFIYVLSANLLLVIPLLWVAAWWSLRPIEALAKEVRELEEHNRELLNPATTRELTSLVRNLNRLLKSERERYDKYRTTLTDLTHSLKTPLXXLQXXLRSLRSEKMSVSDAEPVMLEQISRISQQIGYYLHRASMRGGTLLSRELHPVAPLLDNLTSALNKVYQRKGVNISLDISPEISFVGEQNDFVEVMGNVLDNACKYCLEFVEISARQTDEHLYIVVEDDGPGIPLSKREVIFDRGQRVDTLRPGQGVGLAVAREITEQYEGKIVAGESMLGGARMEVIFGRQHSAPKDE

Variants of: B1
Assay: enrichment ratio after two sorts for PhoP signalling (ratio (wild type AVST 3.29)); higher = more functional
Conditions: with PhoP (E. coli)

Row | Variant | enrichment ratio
1 | WLKM | ≤ 0.25
2 | FCKF | ≤ 0.25
3 | MLLR | ≤ 0.25
4 | FQAN | ≤ 0.25
5 | ILQV | ≤ 0.25
6 | ELVF | ≤ 0.25
7 | YMHL | ≤ 0.25
8 | ENAI | ≤ 0.25
9 | AQCK | 29.5
10 | AQWM | ≤ 0.25
11 | AQRM | ≤ 0.25
12 | EQPV | ≤ 0.25
13 | NEVC | ≤ 0.25
14 | SRLL | 10.3
15 | TGLL | 12.6
16 | SNLL | 18.5
17 | NGLL | 3.87
18 | CFLL | ≤ 0.25
19 | ALLL | 8.77
20 | GELL | 12.9
21 | GEGL | ≤ 0.25
22 | SPLL | ≤ 0.25
23 | ANLL | 13.4
24 | GEEL | ≤ 0.25
25 | APLL | ≤ 0.25
26 | FYWW | ≤ 0.25

Row | Variant | enrichment ratio
27 | TYKE | ≤ 0.25
28 | SNRC | ≤ 0.25
29 | GTRN | ≤ 0.25
30 | HRVR | ≤ 0.25
31 | LSWW | ≤ 0.25
32 | ACNW | ≤ 0.25
33 | QYTV | ≤ 0.25
34 | PYEY | ≤ 0.25
35 | MGMC | 5.27
36 | TILL | 0.421
37 | FGLL | 12.6
38 | SGLL | 19.8
39 | YHLL | ≤ 0.25
40 | TDLL | 11.8
41 | KDLL | ≤ 0.25
42 | NHLL | ≤ 0.25
43 | FGNL | ≤ 0.25
44 | QGLL | 10.4
45 | FDLL | ≤ 0.25
46 | THLL | 14
47 | IMDM | ≤ 0.25
48 | IQAN | ≤ 0.25
49 | PYDA | ≤ 0.25
50 | PKEG | ≤ 0.25
51 | VQIN | ≤ 0.25
52 | QPDT | ≤ 0.25

Row | Variant | enrichment ratio
53 | LCFE | ≤ 0.25
54 | CCPF | ≤ 0.25
55 | HHCS | ≤ 0.25
56 | QELL | ≤ 0.25
57 | MVLL | 7.33
58 | GLLA | ≤ 0.25
59 | SMLS | 6.78
60 | CTLL | 0.613
61 | ITLL | 7.22
62 | SMLL | 11.2
63 | SMLA | 6.54
64 | SELL | 16.3
65 | GLLL | 11.7
66 | TTLL | 17.7
67 | HWCD | 2.96
68 | RPRI | ≤ 0.25
69 | VRDD | ≤ 0.25
70 | KIGV | ≤ 0.25
71 | THDR | ≤ 0.25
72 | AYVL | ≤ 0.25
73 | MAPF | ≤ 0.25
74 | SDCN | 4.78
75 | WMRH | ≤ 0.25
76 | DNPC | ≤ 0.25
77 | MCLL | 8.32
78 | GYLL | ≤ 0.25

Row | Variant | enrichment ratio
79 | KYLL | ≤ 0.25
80 | GGLL | 12.7
81 | DPLL | ≤ 0.25
82 | MNLL | 12.4
83 | RGLL | ≤ 0.25
84 | TNLL | 4.87
85 | AGLL | 14.6
86 | SQLL | 12.5
87 | QKGI | ≤ 0.25
88 | VHAG | ≤ 0.25
89 | IAYV | ≤ 0.25
90 | FDHC | ≤ 0.25
91 | EIDC | ≤ 0.25
92 | SSGH | 7.6
93 | QDTV | ≤ 0.25
94 | ILKM | ≤ 0.25
95 | SFLL | 3.56
96 | VTLL | 17.8
97 | VYLL | ≤ 0.25
98 | KQLL | ≤ 0.25
99 | MGGL | 4.99
100 | VTLA | 5.19
101 | MGRL | ≤ 0.25
102 | SALL | 18.6
103 | MGLL | 14.3
104 | IILL | 1.2

Row | Variant | enrichment ratio
105 | STLL | 16.4
106 | SLLL | 5.02
107 | PQRH | ≤ 0.25
108 | LTHP | ≤ 0.25
109 | TKSQ | 2.92
110 | HTAI | ≤ 0.25
111 | KTTI | ≤ 0.25
112 | LGSF | ≤ 0.25
113 | YVWK | ≤ 0.25
114 | IDNN | ≤ 0.25
115 | YTLL | 9.09
116 | IQLL | 0.329
117 | GSRL | ≤ 0.25
118 | ADLL | 9.99
119 | EQLL | ≤ 0.25
120 | ATLL | 20.5
121 | FTLL | 11.6
122 | TQLL | 18.9
123 | AHLL | 9.28
124 | YYLL | ≤ 0.25
125 | TPLL | ≤ 0.25
126 | GSLL | 14.1
127 | VRSK | ≤ 0.25
128 | LRNP | ≤ 0.25
129 | AMGN | 1.38
130 | QRDR | ≤ 0.25

Row | Variant | enrichment ratio
131 | FIYI | ≤ 0.25
132 | ITNW | ≤ 0.25
133 | WLSG | ≤ 0.25
134 | FDMD | ≤ 0.25
135 | MVGW | ≤ 0.25
136 | DRLW | ≤ 0.25
137 | GILL | 18.2
138 | NILL | 0.938
139 | QCLL | 2.35
140 | LTLL | 3.06
141 | LNLL | ≤ 0.25
142 | NPLL | ≤ 0.25
143 | WILL | ≤ 0.25
144 | GCLL | 18.3
145 | KCLL | ≤ 0.25
146 | GICL | 9.48
147 | GNLL | 15.3
148 | GTLL | 12.4
149 | TKDY | ≤ 0.25
150 | KPVK | ≤ 0.25
151 | ICMI | ≤ 0.25
152 | SFHP | ≤ 0.25
153 | YHHD | ≤ 0.25
154 | AQVH | 7.73
155 | GEFP | ≤ 0.25
156 | VRNY | ≤ 0.25

Row | Variant | enrichment ratio
157 | GNAL | 7.59
158 | SKLT | 4.23
159 | GALL | 13.8
160 | YALL | 10.6
161 | GAAL | ≤ 0.25
162 | SKLL | 14
163 | HILL | ≤ 0.25
164 | GIAL | 13
165 | WKIW | ≤ 0.25
166 | PCAY | ≤ 0.25
167 | QHAW | ≤ 0.25
168 | LSTI | ≤ 0.25
169 | GWLL | ≤ 0.25
170 | KRIA | ≤ 0.25
171 | FCYK | ≤ 0.25
172 | PGQT | ≤ 0.25
173 | QFAV | ≤ 0.25
174 | FDWQ | ≤ 0.25
175 | SGCY | 10.6
176 | WICR | ≤ 0.25
177 | KKMR | ≤ 0.25
178 | NICR | ≤ 0.25
179 | NIWM | ≤ 0.25
180 | AICR | 11.2
181 | AIMR | 16.6
182 | AICV | 15.3

Row | Variant | enrichment ratio
183 | AHMR | ≤ 0.25
184 | NICK | 14.4
185 | NICI | ≤ 0.25
186 | WICV | ≤ 0.25
187 | ADCV | ≤ 0.25
188 | IVKK | ≤ 0.25
189 | LSQL | ≤ 0.25
190 | TSAF | 7.11
191 | PIGM | ≤ 0.25
192 | ADYP | ≤ 0.25
193 | AICA | 3.23
194 | NICS | ≤ 0.25
195 | AIWM | ≤ 0.25
196 | AICI | 16.9
197 | AHYP | ≤ 0.25
198 | AICS | 18.9
199 | AILH | 3.54
200 | WICS | ≤ 0.25
201 | AIYP | 12.7
202 | AICK | 24.4
203 | AIGM | 8.76
